Reference: the supplement of paper PMC9925115
Counter-ions that a name gives are not always drawn. ± gives the uncertainty stated by the source.

Tests used:
[1] = test system: FLX1; assay: cell viability z-score within plate (CellTiter-Glo), mean of 3 biological replicates; higher = higher viability relative to plate (less growth inhibition); details: 2 µM; time (hr): 120
Experimental: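 FLX1 fibrolamellar carcinoma cells (DNAJB1-PRKACA fusion), 600 cells/well in 384-well plates, treated with a Selleck kinase inhibitor library (L1200) at 2 uM for 5 days (120 hr); viability by CellTiter-Glo. A z-score was computed within each plate and averaged over three biological replicates.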

[2] = test system: FLX1 + dox-induced PRKAR1A G325D; assay: difference in log2 fold change of viability vs plate median (dox-induced PRKAR1A G325D minus uninduced); higher = compound less effective when PKA is inhibited; details: concentration: not stated (2 or 5 uM); 5 days
Experimental: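 For each plate a log2 fold change vs the plate median was derived, and the values without dox were subtracted from those with dox, averaged over three biological replicates.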

| SMILES | cell viability z-score within plate [1] | difference in log2 fold change of viability [2] |
| --- | --- | --- |
| COc1cc2ncnc(Nc3ccc(Cl)cc3F)c2cc1OC | 1.18 ± 0.67 | -0.233 |
| Cc1ncc(-c2ccnc(Nc3ccc(S(C)(=O)=O)cc3)n2)n1C(C)C | 0.322 ± 0.54 | 0.632 |
| CCc1cncnc1N1CCN(Cc2nc3ccc(C(F)(F)F)cc3[nH]2)CC1 | 0.164 ± 0.73 | -1.55 |
| CN(C)CCOc1ccc(-c2nc(-c3ccncc3)c(-c3ccc4c(c3)CC/C4=N\O)[nH]2)cc1 | 0.259 ± 0.2 | -1.73 |
| O=C(Nc1cccc(Cl)c1)Nc1ncc(CCNc2ncnc3ccsc23)s1 [SNS-314 Mesylate] | -2.37 ± 0.38 | -0.153 |
| O=C(Nc1c[nH]nc1-c1nc2ccc(CN3CCOCC3)cc2[nH]1)NC1CC1 | 0.178 ± 0.39 | 0.115 |
| CO[C@@H](C(=O)N1Cc2[nH]nc(NC(=O)c3ccc(N4CCN(C)CC4)cc3)c2C1)c1ccccc1 | 0.348 ± 0.073 | 0.428 |
| CC(C)n1nc(-c2cc3cc(O)ccc3[nH]2)c2c(N)ncnc21 [Torkinib (PP242)] | -0.546 ± 0.32 | 0.611 |
| O=C(O)c1ccc(-c2c[nH]c3ncc(-c4ccccc4)cc23)cc1C1CCCC1 | -1.12 ± 1.1 | 0.0725 |
| CNC(=O)c1ccc(C)c(-n2c(C)cc(OCc3ccc(F)cc3F)c(Br)c2=O)c1 | 0.325 ± 0.62 | 0.455 |
| CC(C)CCN1c2nc(Nc3cc(F)c(O)c(F)c3)ncc2N(C)C(=O)C1C (stereo unspecified) | -0.812 ± 0.59 | -0.074 |
| O=C(NCc1cccc(O)c1)Nc1nc(-c2ccncc2)cs1 | 0.289 ± 0.42 | -0.0799 |
| COc1cc2c(Oc3ccc4[nH]c(C)cc4c3F)ncnc2cc1OCCCN1CCCC1 [Cediranib (AZD2171)] | 0.6 ± 0.47 | 0.58 |
| CN1CC[C@H](c2c(O)cc(O)c3c(=O)cc(-c4ccccc4Cl)oc23)[C@H](O)C1 [Flavopiridol HCl] | 0.894 ± 0.42 | 0.222 |
| C[C@@H]1CN(CC(=O)Nc2ccc3c(c2)Cc2cccc(-c4cc(=O)cc(N5CCOCC5)o4)c2S3)C[C@H](C)O1 | 0.915 ± 0.16 | -0.0572 |
| COC(=O)Nc1ccc(-c2nc(N3CCOCC3)c3cnn(C4CCN(C(=O)OC)CC4)c3n2)cc1 | 0.411 ± 0.44 | 0.71 |
| c1cncc(CN2CCC(n3ncc4c(N5CCOCC5)nc(-c5ccc6[nH]ccc6c5)nc43)CC2)c1 | 0.437 ± 0.062 | -1.08 |
| CN1CCN(c2ccc3nc(-c4c(N)c5c(F)cccc5[nH]c4=O)[nH]c3c2)CC1 [Dovitinib (TKI-258) Dilactic Acid] | 0.322 ± 0.38 | -0.364 |

| SMILES | cell viability z-score within plate [1] | difference in log2 fold change of viability [2] |
| --- | --- | --- |
| Cc1cc(Nc2cc(N3CCN(C)CC3)nc(Sc3ccc(NC(=O)C4CC4)cc3)n2)n[nH]1 [Tozasertib (VX-680, MK-0457)] | 0.324 ± 0.42 | -0.00164 |
| C=CCc1ccc(O)c(-c2ccc(O)c(CC=C)c2)c1 [Honokiol] | 0.237 ± 0.16 | -1.37 |
| CCN1CCN(Cc2ccc(C(=O)Nc3ccc(C)c(Oc4ccc5c(c4)CC(=O)N5)c3)cc2C(F)(F)F)CC1 | 0.226 ± 0.35 | -0.078 |
| Cc1cn(-c2cc(NC(=O)c3ccc(C)c(Nc4nccc(-c5cccnc5)n4)c3)cc(C(F)(F)F)c2)cn1 [Nilotinib (AMN-107)] | 0.322 ± 0.59 | 0.157 |
| Nc1nccc(Oc2ccc(NC(=O)c3c[nH]cc(-c4ccc(F)cc4)c3=O)cc2F)c1Cl | -0.37 ± 0.32 | -0.00105 |
| O=C(Nc1ccc(-c2ccnc(Nc3ccc(N4CCOCC4)cc3)n2)cc1)C1CCCN1 (stereo unspecified) | 0.342 ± 0.56 | 0.201 |
| Cn1cnc2c(F)c(Nc3ccc(Br)cc3F)c(C(=O)NOCCO)cc21 | -0.254 ± 0.15 | -1.09 |
| CC(C)(C)c1cnc(CSc2cnc(NC(=O)C3CCNCC3)s2)o1 | -1.06 ± 1.3 | 0.0393 |
| CCN1/C(=C/C(C)=O)Sc2ccc(OC)cc21 | -1.85 ± 0.92 | -0.074 |
| CC(=O)Nc1nc(C)c(-c2ccc(Cl)c(S(=O)(=O)NCCO)c2)s1 | -0.0789 ± 0.1 | 1.62 |
| COc1ccc(S(=O)(=O)N(C(C)=O)c2ccccc2/C=C/c2cc[n+]([O-])cc2)cc1 | 0.21 ± 0.36 | 0.0942 |
| Cc1cc(Nc2nc(N[C@@H](C)c3ccc(F)cc3)c(C#N)cc2F)n[nH]1 | 0.513 ± 0.61 |  |
| Nc1ccc(-c2ccc3ncc4ccc(=O)n(-c5cccc(C(F)(F)F)c5)c4c3c2)cn1 [Torin 2] | 0.796 ± 0.29 | 0.605 |
| CCOc1cc(N2CCC(O)CC2)ccc1Nc1ncc2c(n1)N(C)c1ccccc1C(=O)N2C | 0.413 ± 1.6 | 0.697 |
| CNC(=O)c1cc(Oc2ccc(NC(=O)Nc3cc(C(C)(C)C)nn3-c3ccc4ncccc4c3)c(F)c2)ccn1 [Rebastinib (DCC-2036)] | 0.382 ± 0.34 | 0.37 |
| O=c1c(O)c(-c2ccc(O)c(O)c2)oc2cc(O)cc(O)c12 [Quercetin] | 1.1 ± 0.51 | -0.0725 |
| CSc1cccc(Nc2ncc3cc(-c4c(Cl)cccc4Cl)c(=O)n(C)c3n2)c1 | 0.169 ± 0.22 | -0.0582 |
| CCc1nc(-c2cccc(C)c2)c(-c2ccnc(NC(=O)c3ccccc3)c2)s1 | 0.996 ± 0.36 | 0.387 |
